Results as given in the supplement of paper PMC8728848.
The full list was thinned out, with the strongest signals kept by preference.

Columns and labels:
Test in all cases: glycan array binding signal (z-score within array); higher = stronger binding
Conditions in all cases: glycan notation: IUPAC condensed, linker removed
[1] = biological target: Gal3S4S(b1-4)GlcNAc
Outline: (§1)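 Columns mapping to the same glycan were averaged after glycan names were converted to IUPAC-condensed notation. The data come from 3228 arrays in the Consortium for Functional Glycomics database, limited to those with an available protein sequence. Binding is reported as a within-array Z-score averaged across arrays of one protein sequence and across linkers.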

[2] = biological target: GalNAc3S(b1-4)GlcNAc3S
Outline: as §1

[3] = biological target: GlcNAc(b1-2)[GlcNAc(b1-4)]Man(a1-3)[GlcNAc(b1-4)][GlcNAc(b1-2)[GlcNAc(b1-6)]Man(a1-6)]Man(b1-4)GlcNAc(b1-4)[Fuc(a1-6)]GlcNAc
Outline: as §1

[4] = biological target: GlcNAc(b1-3)Fuc
Outline: as §1

[5] = biological target: GlcNAc(b1-3)Gal(b1-4)GlcNAc
Outline: as §1

[6] = biological target: GlcNAc(b1-4)GlcNAc
Outline: as §1

[7] = biological target: Kdn(a2-3)Gal(b1-4)[Fuc(a1-3)]GlcNAc
Outline: as §1

[8] = biological target: Man(a1-2)Man(a1-2)Man(a1-6)[Man(a1-3)]Man
Outline: as §1

[9] = biological target: Man(a1-2)Man(a1-3)[Man(a1-2)Man(a1-6)]Man(a1-6)[Man(a1-2)Man(a1-2)Man(a1-3)]Man
Outline: as §1

[10] = biological target: MurNAc(b1-4)GlcNAc
Outline: as §1

[11] = biological target: Neu5Ac(a2-3)Gal(b1-3)GlcNAc(b1-2)Man(a1-3)[Neu5Ac(a2-3)Gal(b1-3)GlcNAc(b1-2)Man(a1-6)]Man(b1-4)GlcNAc(b1-4)GlcNAc
Outline: as §1

[12] = biological target: Neu5Ac(a2-3)Gal(b1-3)GlcNAc(b1-3)GalNAc
Outline: as §1

[13] = biological target: Neu5Ac(a2-3)Gal(b1-3)GlcNAc(b1-4)Gal(b1-4)Glc
Outline: as §1

[14] = biological target: Neu5Ac(a2-3)Gal(b1-3)[Fuc(a1-4)]GlcNAc(b1-3)Gal(b1-3)[Fuc(a1-4)]GlcNAc
Outline: as §1

[15] = biological target: Neu5Ac(a2-3)Gal(b1-4)GlcNAc(b1-3)Gal
Outline: as §1

[16] = biological target: Neu5Ac(a2-3)Gal(b1-4)GlcNAc(b1-6)[Gal(b1-3)]GalNAc
Outline: as §1

[17] = biological target: Neu5Ac(a2-3)Gal(b1-4)[Fuc(a1-3)]GlcNAc(b1-6)[Gal(b1-3)]GalNAc
Outline: as §1

[18] = biological target: Neu5Ac(a2-3)[GalNAc(b1-4)]Gal(b1-4)GlcNAc(b1-3)GalNAc
Outline: as §1

[19] = biological target: Neu5Ac(a2-6)Gal(b1-4)GlcNAc(b1-2)Man(a1-3)[Neu5Ac(a2-3)Gal(b1-4)GlcNAc(b1-2)Man(a1-6)]Man(b1-4)GlcNAc(b1-4)GlcNAc
Outline: as §1

[20] = biological target: Neu5Ac(a2-6)Gal(b1-4)GlcNAc(b1-2)[Neu5Ac(a2-6)Gal(b1-4)GlcNAc(b1-4)]Man(a1-3)[GlcNAc(b1-4)][Neu5Ac(a2-6)Gal(b1-4)GlcNAc(b1-4)Man(a1-6)]Man(b1-4)GlcNAc(b1-4)GlcNAc
Outline: as §1

[21] = biological target: Neu5Ac(a2-6)Gal(b1-4)GlcNAc(b1-2)[Neu5Ac(a2-6)Gal(b1-4)GlcNAc(b1-6)]Man(a1-6)[Neu5Ac(a2-6)Gal(b1-4)GlcNAc(b1-2)Man(a1-3)][GlcNAc(b1-4)]Man(b1-4)GlcNAc(b1-4)GlcNAc
Outline: as §1

[22] = biological target: Neu5Ac(a2-8)Neu5Ac(a2-3)Gal(b1-4)Glc
Outline: as §1

[23] = biological target: Neu5Ac(a2-8)Neu5Ac(a2-8)Neu5Ac(a2-8)Neu5Ac(a2-3)[GalNAc(b1-4)]Gal(b1-4)Glc
Outline: as §1

[24] = biological target: Neu5Ac9Ac(a2-3)Gal(b1-4)GlcNAc
Outline: as §1

B1: DC-Sign (Homo sapiens), Q9NNX6 (protein)
chain: MSDSKEPRLQQLGLLEEEQLRGLGFRQTRGYKSLAGCLGHGPLVLQLLSFTLLAGLLVQVSKVPSSISQEQSRQDAIYQNLTQLKAAVGELSEKSKLQEIYQELTQLKAAVGELPEKSKLQEIYQELTRLKAAVGELPEKSKLQEIYQELTWLKAAVGELPEKSKMQEIYQELTRLKAAVGELPEKSKQQEIYQELTRLKAAVGELPEKSKQQEIYQELTRLKAAVGELPEKSKQQEIYQELTQLKAAVERLCHPCPWEWTFFQGNCYFMSNSQRNWHDSITACKEVGAQLVVIKSAEEQNFLQLQSSRSNRFTWMGLSDLNQEGTWQWVDGSPLLPSFKQYWNRGEPNNVGEEDCAEFSGNGWNDDKCNLAKFWICKKSAASCSRDEEQFLSPAPATPNPPPA
[1]
  glycan array binding signal (z-score): -0.195
[2]
  glycan array binding signal (z-score): -0.101
[3]
  glycan array binding signal (z-score): -0.179
[4]
  glycan array binding signal (z-score): -0.17
[5]
  glycan array binding signal (z-score): -0.089
[6]
  glycan array binding signal (z-score): -0.109
[7]
  glycan array binding signal (z-score): -0.1
[8]
  glycan array binding signal (z-score): 4.51
[9]
  glycan array binding signal (z-score): 8.32
[10]
  glycan array binding signal (z-score): 0.01
[11]
  glycan array binding signal (z-score): -0.202
[12]
  glycan array binding signal (z-score): -0.142
[13]
  glycan array binding signal (z-score): -0.183
[14]
  glycan array binding signal (z-score): 1.83
[15]
  glycan array binding signal (z-score): -0.186
[16]
  glycan array binding signal (z-score): -0.171
[17]
  glycan array binding signal (z-score): -0.164
[18]
  glycan array binding signal (z-score): -0.171
[19]
  glycan array binding signal (z-score): -0.097
[20]
  glycan array binding signal (z-score): -0.183
[21]
  glycan array binding signal (z-score): -0.167
[22]
  glycan array binding signal (z-score): -0.177
[23]
  glycan array binding signal (z-score): -0.19
[24]
  glycan array binding signal (z-score): -0.175
